Bioassay records deposited in PubChem by National Center for Advancing Translational Sciences (NCATS).
TGFb inhibitor: blocks TGF-b signaling. HepG2 CAGA-GFP TGF-b/SMAD3 reporter, GFP fluorescence, 18 h; TGF-beta stimulated, 500 pg/mL final. Potency, µM (top dose mostly 46.1 µM), without a hit: top-dose activity, negative = inhibition, hits mostly inhibitors. hit rate 1.2% among 410,000; further: potency means the concentration at half of the fitted maximal effect; on the % scale 0 is the no-effect control and ±100 the full control effect; nearly all actives have a fitted effect of over 65% in size
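Read-out: total well GFP (ex488/em500-530) summed from mean per-cell fluorescence. Cells: HEPG2 CAGA-GFP, 1% FBS DMEM, 18 h at 37 degrees C with 500 pg/mL final TGF-beta. Unstimulated wells served as the full-inhibition control; stimulated DMSO wells = 0%.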
TDP1 cell noCPT: qHTS for Inhibitors of human tyrosyl-DNA phosphodiesterase 1 (TDP1): qHTS in cells in absence of CPT. DT40 Tdp1-/- hTDP1 cells, no CPT, ATP luminescence, 48 h. Potency, µM (titrated, usually from 46.2 µM), inactives show at the highest dose activity change, negative = growth inhibition, actives largely listed as inhibitors. hit rate 15% among 420,000. AID 686978, 2013; further: potency means the concentration at half of the fitted maximal effect; on the % scale 0 is the no-effect control and ±100 the full control effect; nearly all actives have a fitted effect of over 55% in size
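Readout: luminescence from CellTiter-Glo after 30 min in the dark at RT. Cells: DT40 Tdp1-/- with stable hTDP1, 400/well. Exposure: compounds alone, ≥48 hr, 37 °C.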
HepG2 viability: counter-screen for TGF-b inhibitors: cytotoxicity in HepG2 cells; HepG2 CAGA-GFP viability, ATP luminescence, 18 h; Potency, µM (top dose mostly 46.1 µM), inactives show at the highest dose activity change, negative = cytotoxicity, actives largely listed as cytotoxic; hit rate 0.76% among 410,000; further: potency means the concentration at half of the fitted maximal effect
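CellTiter-Glo luminescence gave cytotoxicity after 18 hours at 37 degrees C. The cells were HepG2 CAGA-GFP in 1% FBS DMEM, stimulated with 500 pg/mL TGF-beta after compound addition. %Activity was normalised to no-cell wells (complete cell-killing) and DMSO (no toxicity), and curves were fitted and classified.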
IL-1B inflam inh: inhibitors of inflammasome signaling (IL-1 beta secretion) | activity change, % at 57.5 µM | AID 743279 | hit rate 4.7% among 360,000 | THP-1 LPS/ATP IL-1B secretion, AlphaLISA, 16 h; active compounds read low; in the data active means activity change below about -50%; inconclusive means mostly about -30% to -49%; further: on the % scale 0 is the no-effect control and ±100 the full control effect
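Secreted IL-1B measured by AlphaLISA bead assay after 16 h compound exposure of THP-1 cells; compounds (final up to 57.5 uM) added 1 h before LPS (250 ng/mL) and ATP (1.25 mM) stimulation; lower signal means less secretion.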
TDP1 cell CPT: DT40-hTDP1 cell growth loss with CPT; hit rate 12% among 420,000; Potency, µM (series often up to 46.2 µM), without a hit: at the highest dose activity change, negative = growth inhibition, actives largely listed as inhibitors; AID 686979; chicken DT40 Tdp1-/-;hTDP1 cells + 20 nM CPT, ATP luminescence, 48 h; further: potency means the concentration at half of the fitted maximal effect; on the % scale 0 is the no-effect control and ±100 the full control effect; nearly all actives have a fitted effect of over 55% in size
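Chicken DT40 Tdp1-/- cells complemented with human TDP1, 400 cells/well, exposed to compounds plus 20 nM camptothecin for at least 48 h at 37 C; viability read as ATP content by CellTiter-Glo luminescence.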
TDP1 inh: blocks human tyrosyl-DNA phosphodiesterase 1 | Q9NUW8 | hit rate 0.28% among 350,000 | AID 485290 | Potency, µM (highest dose often 130 µM), inactives show at the top dose activity change, negative = inhibition, most hits filed as inhibitors | recombinant TDP1, AlphaScreen DNA substrate cleavage; further: potency means the concentration at half of the fitted maximal effect; on the % scale 0 is the no-effect control and ±100 the full control effect; nearly all actives have a fitted effect of over 40% in size
Target sequence (Q9NUW8 whole entry, looked up): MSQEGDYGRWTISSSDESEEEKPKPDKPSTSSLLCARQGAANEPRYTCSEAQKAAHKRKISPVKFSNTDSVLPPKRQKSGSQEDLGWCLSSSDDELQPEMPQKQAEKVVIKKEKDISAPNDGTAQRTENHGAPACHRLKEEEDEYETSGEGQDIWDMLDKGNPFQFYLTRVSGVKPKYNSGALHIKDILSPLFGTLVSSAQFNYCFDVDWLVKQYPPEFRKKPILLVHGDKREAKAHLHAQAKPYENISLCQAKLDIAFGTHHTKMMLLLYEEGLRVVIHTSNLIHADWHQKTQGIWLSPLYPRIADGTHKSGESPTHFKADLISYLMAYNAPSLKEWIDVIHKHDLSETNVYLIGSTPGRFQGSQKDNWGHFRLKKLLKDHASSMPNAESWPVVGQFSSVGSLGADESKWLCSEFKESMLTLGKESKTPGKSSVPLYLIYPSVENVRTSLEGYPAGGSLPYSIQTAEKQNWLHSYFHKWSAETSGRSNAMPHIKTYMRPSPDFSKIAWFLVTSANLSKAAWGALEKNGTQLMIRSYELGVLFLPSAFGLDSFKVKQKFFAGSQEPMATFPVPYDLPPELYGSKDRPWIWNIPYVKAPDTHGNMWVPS
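Steps: enzyme plus compound, 15 min RT; add biotin/phosphotyrosine-FITC oligonucleotide (15 nM final), react 5 min; add donor/acceptor beads (10 ug/ml final), 10 min; read AlphaScreen. Tdp1 at 1 nM final.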
* hit, by the source's call; i = inactive; ? = inconclusive; . = no result shown; [ ] = dose if it differs, or a comment. Only some compounds are listed: those with a hit (about 19% of all), similar ones and a draw of the others. Unless noted, the call rests on the fitted dose curve; in most records, active means well fitted curve in the direction sought with a large enough effect; inconclusive means small, poorly fitted or top-dose-only effect, or another doubt; inactive means no such curve, though single readings can be large; an effect the other way counts as inactive or inconclusive.

SMILES	TGFb inhibitor	TDP1 cell noCPT	HepG2 viability	IL-1B inflam inh	TDP1 cell CPT	TDP1 inh
CCOC(=O)c1ccccc1NC(=O)N(Cc1ccco1)C1CCN(C(C)=O)CC1	-13%	?	-32%	.	?	2%
CCCNC(=O)c1cc(C2CCCCN2C(=O)c2ccc3c(c2)CCO3)on1 (centres undefined)	-2%	-24%	-7%	9	-12%	.
O=c1oc2ccccc2c(N2CCOCC2)c1[N+](=O)[O-]	13%	?	-31%	11	?	-5%
Cc1cn2c(=O)c(S(=O)(=O)Nc3ccc(OC(F)(F)F)cc3)c(C)nc2s1	52%	23µM*	15%	.	21µM*	-5%
COc1cc(Cl)c(C)cc1NC(=O)Cc1ccc(OC)c(OC)c1	2%	15µM*	-22%	-21	-28%	0%
Cn1c(=O)c2c(nc(CN3CCN(Cc4ccccc4)CC3)n2Cc2cccc(Cl)c2)n(C)c1=O	-12%	16µM*	-25%	-20	23µM*	4%
Cc1cc(NC(=O)c2ccccc2F)ccc1-c1nc2ccccc2s1	-27%	?	-29%	.	?	-1%
COc1ccc(C(=O)NCC(c2ccc(Cl)cc2)N2CCCCC2)cc1 (centres undefined)	2%	12µM*	-28%	.	15µM*	-4%
CCOC(=O)c1cc(C(=O)OCC)c(=O)[nH]c1C	-10%	?	-2%	5	?	8%
COc1ccc(NS(=O)(=O)c2cc(-c3cnc(C4CC4)o3)ccc2C)cc1	-24%	4.6µM*	-32%	-1	6.5µM*	6%
Nc1nnc(SCC(=O)OCC(=O)c2ccccc2)s1	0%	-1%	4%	22	4%	-1%
COc1ccc(C(C(=O)NC2CCCC2)n2c(C3CCN(C(C)=O)CC3)nc3ccccc32)cc1 (centres undefined)	.	-16%	.	-14	-5%	.
O=C(CSc1nc(C2CC2)nc2ccccc12)Nc1ccccc1N1CCOCC1	-9%	?	-30%	-76*	?	-1%
COc1ccc2[nH]c3c(=O)n(CCCC(=O)NC4CCC(C)CC4)c(=S)[nH]c3c2c1 (centres undefined)	-12%	1%	-16%	1	12%	-1%
O=C(CNC(=O)c1ccc(Cl)cc1)OC(C(=O)Nc1cc(C(F)(F)F)ccc1Cl)c1ccccc1 (centres undefined)	.	.	.	.	.	-1%
Cc1ccc(OCC(=O)Nc2ccccc2-c2ccccc2NC(=O)COc2ccc(C)cc2)cc1	?	21µM*	-10%	9	?	3%
COc1cccc(-c2nc3nc(C)cc(C)n3c2Nc2c(C)cccc2C)c1	.	?	.	-4	?	.
CCOC(=O)c1c(C)oc2c1c(C=NC1CCS(=O)(=O)C1)c(O)c1ccccc12 (centres undefined)	8%	21µM*	-5%	0	23µM*	2%
O=C(Nc1ccccc1Cl)c1cc(C2CCCN(C(=O)c3ccc4c(c3)CCO4)C2)on1 (centres undefined)	-9%	15µM*	-22%	33	13µM*	.
CCn1c(SCC(=O)Nc2ccccc2N2CCCCC2)nc2c1c(=O)n(C)c(=O)n2C	3%	16µM*	0%	-7	18µM*	8%
CN1CCN(C(=S)c2cn(Cc3ccc(Br)cc3)c3ccccc23)CC1	?	?	-29%	-11	21µM*	10%
Cc1nc2c(C(=O)NCCC(C)C)cnn2c(C)c1Cc1c(F)cccc1Cl	-13%	23µM*	-24%	.	21µM*	0%
CCCCCCNCc1ccc(Br)cc1	-2%	?	-25%	-56*	?	1%
CNC(=O)C1(C)Cc2c(-c3ccc4c(c3)OCO4)ccnc2O1 (centres undefined)	1%	?	-28%	30	?	.
CCOC(=O)CSc1nnc2n(-c3ccccc3)c(=O)c3c4c(sc3n12)CC(C(C)(C)C)CC4 (centres undefined)	?	?	11µM*	.	?	10%
SMILES	TGFb inhibitor	TDP1 cell noCPT	HepG2 viability	IL-1B inflam inh	TDP1 cell CPT	TDP1 inh
CCOC(=O)/C(C#N)=C1/C=C(C)NC(c2ccccc2O)=N1	?	21µM*	-33%	-64*	15µM*	8%
COc1ccc(CNc2ncnc3cc(OC)c(OC)cc23)cc1OC	3%	-5%	0%	54	4%	.
Cc1cccc(C(=O)N(Cc2nc3ccccc3c(=O)[nH]2)C2CCCC2)c1	?	26µM*	-7%	-19	?	-2%
Cc1cccc(CC(=O)NCC(=O)NCc2cc(=O)n(C)c(=O)n2C)c1	16%	?	15%	1	12µM*	0%
CCOC(=O)C1CCN(C(=O)Cn2c(=O)c3cccn3c3cccnc32)CC1	-24%	?	-25%	6	-19%	0%
COc1ccccc1CCn1c(=O)c(-c2ccc(F)c(F)c2)nc2cncnc21	.	-8%	.	.	-3%	.
CC(C)CCn1c(SCc2ccc(F)cc2Cl)nc2ccsc2c1=O	0%	-6%	-1%	.	5%	0%
CN(C)C1CCN(CCCOc2ccc(-c3ccc(C#N)cc3)cc2)C1 (centres undefined)	.	.	.	.	.	14%
CC(C)CCNC(=O)C1CCC(Cn2c(=O)c3sccc3n(CC(=O)NC(C)C)c2=O)CC1 (centres undefined)	0%	?	2%	.	-4%	10%
Cn1cc(-c2cc3n(n2)CCC(=O)N3CCCC(=O)Nc2ccc(F)cc2F)c2ccccc21	?	?	-25%	.	?	3%
Cc1ccc(C(=O)NC(=C(Cl)Cl)S(=O)(=O)c2ccccc2)cc1	?	21µM*	-15%	-95*	?	-5%
CCCn1c(/C=C/c2ccco2)nc2ccccc21	?	?	-40%	-16	16µM*	8%
CCc1ccccc1NC(=O)C(C)n1c(=O)cc(C)c2c(C)nn(-c3ccccc3)c21 (centres undefined)	8%	-1%	2%	.	0%	2%
